Source: PubChem BioAssay (NCI)
Values joined by “and” are separate entries in the source; they are usually repeats but may differ in a detail not shown here. Equal values may be shown once. Compounds without any hit were thinned out: in the full panel of roughly 83,000, 20% have a hit.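 In brief: 96-well plates, 48 h treatment, single concentration, percent growth endpoint.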 Values without a mark were called inactive. Active and inactive are the calls of the source. How the source made its calls: active means growth percent below 10; inactive means the rest.

The compounds below were run on MDA-MB-435 melanoma (assay: NCI-60 one-dose screen, 48 h (100 = growth as untreated, 0 = no growth, -100 = all killed)). Settings: 10 µM unless noted.
For `N#Cc1cc(-c2ccc3ncnc(N4CCc5cc(F)c(Cl)cc54)c3c2)cnc1N`, the growth was 39.2%. `Cn1cc(Nc2ncnc(-c3ccc(N4CCCC4)c(C#N)c3)n2)cn1` was tested, and the growth was 8.16% (active). `CN(C)CCCc1ccc(Nc2cnn(C)c(=O)c2Cl)cc1` was tested, and the growth was 97.8%. Work on `O=Cc1cncc(-c2ccc3ncnc(N4CCc5cc(F)c(Cl)cc54)c3c2)c1` yielded a growth of 46.2%. `N#CC1=C(c2cccs2)Nc2c(c(-c3ccccc3)nn2-c2ccccc2)C12C(=O)Nc1ccccc12` (stereo not given) was tested, and the growth was 28.3%. Compound `O=C(CSc1nc2sc3c(c2c(=O)n1-c1ccc(Cl)cc1)CCCC3)NNC(=O)c1ccc(F)cc1` has a growth of 98.2%. Work on `COc1ccc(-c2cc(-c3cc(OC)c(OC)c(OC)c3)[nH]c(=O)c2C#N)cc1` yielded a growth of 73.6%. For `CC(=O)Nc1cccc(-n2c(COc3ccc(Br)cc3)nc3ccccc32)c1`, the growth was 107% and 103%. Work on `Cc1cc(Cl)ccc1NC(=O)Nc1ccc(-c2ccc3c(c2)NC(=O)/C3=C\c2ccc[nH]2)cc1` yielded a growth of 98.6%. In the case of `Nc1cc(-c2c[nH]c3ccc(Br)cc23)nc2cc(-c3c[nH]c4ccccc34)nn12`, the growth was -75.1% (active). For `CCc1ccc(SC2c3cc(OC)ccc3Oc3nc(N)c(C#N)c(N)c32)cc1` (stereo not given), the growth was -22.1% (active). With `COc1ccc(C(=O)NNC(=O)CSc2nc3sc4c(c3c(=O)n2-c2ccc(Cl)cc2)CCCC4)cc1` the growth was 93.4%. For `CNc1nc2ccccc2n2c(-c3ccc(O)c(O)c3)cnc12`, the growth was -9.22% (active). For `CN(CCSSCCN1CCOCC1)C(=O)Oc1cc2c(c3ccccc13)[C@H](CCl)CN2C(=O)c1cc2cc(OCCCN3CCC3)ccc2[nH]1`, the growth was -36.5% (active). `Cn1cc(-c2cc(N)n3nc(-c4c[nH]c5ccc(F)cc45)cc3n2)c2cccnc21` was tested, and the growth was -76.6% (active). In the case of `O=C(Cn1c(-c2ccccc2)nc2ccccc21)N=Nc1c(O)[nH]c2ccc(Br)cc12`, the growth was -32.3% (active). In the case of `O=C(NN1C(=O)/C(=C/C=C/c2ccc([N+](=O)[O-])o2)SC1=S)c1ccncc1`, the growth was -83.7% (active). `CCCCCCCCCc1ccc(C(=O)Nc2cc(C)ccc2C(=O)OC)cc1` was tested, and the growth was 105%. `COc1ccc(N=Nc2c(N)nn3c(-c4ccc([N+](=O)[O-])cc4)ccnc23)cc1` gave a growth of 107%. Work on `COc1ccc2[nH]c(O)c(N=Nc3nc(-c4ccc(Cl)cc4)cs3)c2c1` yielded a growth of 33.2%. For `C[C@@H](Nc1c(C#N)cnc2ccc(-c3cnc4[nH]ncc4c3)cc12)c1ccccc1`, the growth was 22.4%. For `CS(=O)(=O)Nc1cccc(-n2c(COc3ccc(OC(F)(F)F)cc3)nc3ccccc32)c1`, the growth was 102% and 103%. Compound `Cc1cc(C(NC(=O)CCCCCNc2cccc3c2C(=O)N(C2CCC(=O)CC2=O)C3=O)c2cccc(N(C)C)c2)c(O)c2ncccc12` (stereo not given) has a growth of 36.1%. For `COc1ccc(S(=O)(=O)Nc2ccc(-c3ccc4c(c3)NC(=O)/C4=C\c3ccc[nH]3)cc2)cc1OC`, the growth was 22%. Compound `COc1ccc(-c2nc3ccccc3n2CC(=O)N=Nc2c(O)[nH]c3ccc(OC)cc23)cc1` has a growth of 26.3%. In the case of `Cc1ccc(C(C(=O)NC2CCCCC2)N(Cc2ccccc2Cl)C(=O)c2ccc(CN3CCOCC3)o2)o1` (stereo not given), the growth was 102%. For `COc1ccc(N=Nc2c(N)nn3c(-c4ccc(OC)c(OC)c4)ccnc23)cc1`, the growth was 81.9%. `Cc1ccc(Cl)cc1NC(=O)N/C(N)=N/c1nc2ccccc2s1` was tested, and the growth was -63.9% (active). For `N#Cc1cc(-c2ccnc(Nc3ccc(N4CCN(C5COC5)CC4)cc3)n2)ccc1N1CCCC1`, the growth was 66.9%. `COc1ccc(-c2nc3ccc(-c4nnc(SCC(=O)Nc5ccc(/C(C)=N\O)cc5)o4)cc3[nH]2)cc1` gave a growth of 14.5%. `O=C1/C(=C/c2cnc(-c3ccccc3)s2)SC(=S)N1Cc1ccc2c(c1)OCO2` showed a growth of 94.5%. In the case of `Cc1nn(-c2ccccc2)c2ncn(CC(=O)N/N=C/c3ccccc3O)c(=O)c12`, the growth was 64.1%. `COc1ccc(C2=NN(C(=O)[C@H]3[C@@H](c4ccco4)c4sc(=O)[nH]c4S[C@@H]3C)C(c3ccc4ccccc4c3)C2)cc1` (stereo not given in full) showed a growth of 41.8%. For `CCc1ccccc1NC(=O)N/C(N)=N/c1nc2ccccc2s1`, the growth was -46.7% (active). With `O=C(Nc1ccc(Cl)c(C(F)(F)F)c1)N1CCN(c2cc(-c3cn(-c4ccccc4)nc3-c3cccc(O)c3)ccn2)CC1` the growth was -65.4% (active).
